Structures are written as SMILES. Records with an inconclusive call do not appear. Calls of active or inactive are those of the source. Calls come from the whole dose curve; as a rule, active = well fitted inhibition curve with a large enough effect; inconclusive = small, poorly fitted or top-dose-only effect; inactive = flat fitted curve, though single readings scatter.

The values that follow come from PubChem BioAssay (NCATS).

The test deals with Zika virus NS2B-NS3 protease. The test is described as follows: Primary screen GU AMC qHTS for Zika virus inhibitors (AID 1347154).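 Note: 0% = no-inhibitor control and -100% = no-enzyme control; nearly all actives have a fitted effect of over 70% in size.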 The settings on record: Zika NS2B-NS3 unlinked protease, AMC fluorogenic substrate; series mostly up to 54.1 µM; activity change, negative = inhibition: at the top concentration. Put shortly: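 Unlinked Zika NS2B hydrophilic domain/NS3 protease domain noncovalent complex (25 nM final) in 10 mM Tris-HCl pH 8.0, 0.01% Tween 20, with AMC peptide substrate. Fluorescence (ex 340, em 450 nm) change over 15 min, room temperature; percent inhibition fitted to 4-parameter Hill equation.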
(In general: qHTS replaces the single test concentration by a dilution series.)
Regarding `CCCC1CCCCN1` (configuration not stated), the “activity change, negative = inhibition” value was 3.59% (inactive).
`Cn1cc(C2=C(c3cn(C4CCN(Cc5ccccn5)CC4)c4ccccc34)C(=O)NC2=O)c2ccccc21`: the Potency entry is “inactive”.
Take `FC(F)(F)c1cccc(C2=CCN(CCc3ccc4ccccc4c3)CC2)c1`: the Potency result was “inactive”.
Consider `CN1CCN(C(=O)O[C@H]2c3nccnc3C(=O)N2c2ccc(Cl)cn2)CC1`, for which the Potency result was “inactive”.
Regarding `CC(C)=CC1C(C(=O)OCc2cccc(Oc3ccccc3)c2)C1(C)C` (configuration not stated), the “activity change, negative = inhibition” value was -10.3% (inactive).
Consider `CCC(C(N)=O)N1CCCC1=O` (configuration not stated), for which the Potency result is “inactive”.
On to `CCN(CC)CCN1C(=O)CN=C(c2ccccc2F)c2cc(Cl)ccc21`, for which the “activity change, negative = inhibition” value was 5.57% (inactive).
Turning to `CCC(COC(=O)c1cc(OC)c(OC)c(OC)c1)(c1ccccc1)N(C)C` (configuration not stated), the “activity change, negative = inhibition” value was -6.15% (inactive).
For `N[C@@H](Cc1ccc(N(CCCl)CCCl)cc1)C(=O)O`, the Potency entry is “inactive”.
`CC1=C2C[C@@H]3[C@@H](CC=C4C[C@@H](O)CC[C@@]43C)[C@@H]2CC[C@]12O[C@H]1C[C@H](C)CN[C@H]1[C@H]2C`: the “activity change, negative = inhibition” value is 7.72% (inactive).
On to `COc1ccc(Cc2nccc3cc(OC)c(OC)cc23)cc1OC`, for which the Potency entry is “inactive”.
The same measure, in the same setting: the result for `CC(C)CC(N(C)C)C1(c2ccc(Cl)cc2)CCC1` (configuration not stated) reads “inactive”.
`Cc1ccc(S(=O)(=O)N[C@@H](CCCCN)C(=O)CCl)cc1`: the “activity change, negative = inhibition” value was -11.3% (inactive).
For the compound `CN(C)CCN(C)CCc1ccc(Cl)c(Cl)c1`, the Potency result was “inactive”.
For the compound `CC(C)NCC(O)c1ccccc1Cl` (configuration not stated), the “activity change, negative = inhibition” value is -3.79% (inactive).
Consider `N[C@@H]1C[C@H]1c1ccccc1`, for which the “activity change, negative = inhibition” value was -3.34% (inactive).
Regarding `CC1NCCOC1c1ccccc1` (configuration not stated), the “activity change, negative = inhibition” value is 1.25% (inactive).
`C[C@@H]1[C@@H](CC(C[C@H]2O[C@@H]3O[C@]4(C)CC[C@@H]5[C@H](C)CC[C@@H]([C@H]2C)[C@@]35OO4)C[S+](=O)([O-])c2ccc(COC(=O)N(C)C)cc2)O[C@@H]2O[C@]3(C)CC[C@H]4[C@H](C)CC[C@@H]1[C@@]24OO3` (some centres not stated): the “activity change, negative = inhibition” value was 4.33% (inactive).
Take `C=C1CC[C@@]2(O)[C@H]3Cc4ccc(O)c5c4[C@@]2(CCN3CC2CC2)[C@H]1O5`: the “activity change, negative = inhibition” value was 4.74% (inactive).
On to `O=C1CC[C@@]2(O)[C@H]3Cc4ccc(O)c5c4[C@@]2(CCN3CC2CC2)[C@H]1O5`, for which the Potency entry was “inactive”.
`CN1C(=S)CN=C(c2ccccc2)c2cc(Cl)ccc21`: the “activity change, negative = inhibition” value is 4.75% (inactive).
As to `O=C(O)c1ccc2[nH]cc(CCCCN3CC=C(c4ccccc4)CC3)c2c1`, the Potency entry is “inactive”.
As for `COc1ccc(C(=O)c2c(C)n(CCN3CCOCC3)c3ccccc23)cc1`, the Potency result was “inactive”.
Consider `CC(C)(N)Cc1ccc(Cl)cc1`, for which the “activity change, negative = inhibition” value is -3.06% (inactive).
`OCCOc1ccccc1`: the “activity change, negative = inhibition” value is 0.226% (inactive).
With `COC1(CS(=O)c2ccccc2)CCN(CCc2c[nH]c3ccc(F)cc23)CC1` (configuration not stated), the Potency entry is “inactive”.
Turning to `C[C@@H]1[C@@H](C(=O)C[C@H]2O[C@@H]3O[C@]4(C)CC[C@@H]5[C@H](C)CC[C@@H]([C@H]2C)[C@@]35OO4)O[C@@H]2O[C@]3(C)CC[C@H]4[C@H](C)CC[C@@H]1[C@@]24OO3`, the “activity change, negative = inhibition” value was 4.27% (inactive).
As for `Cn1c(CCCC(=O)O)nc2cc(N(CCCl)CCCl)ccc21`, the Potency result was “inactive”.
In the case of `O=C(NC(O)C(Cl)(Cl)Cl)NC(O)C(Cl)(Cl)Cl` (configuration not stated), the “activity change, negative = inhibition” value was -0.419% (inactive).
As to `CC(C)(C)NCC(O)c1cc(Cl)c(N)c(Cl)c1` (configuration not stated), the “activity change, negative = inhibition” value is 0.145% (inactive).
As to `Oc1cccc2cccnc12`, the “activity change, negative = inhibition” value was -9% [at 104 µM] (inactive).
On to `Clc1ccc(CCC(Cn2ccnc2)Sc2c(Cl)cccc2Cl)cc1` (configuration not stated), for which the Potency result was “inactive”.
